Screening results: PubChem, National Center for Advancing Translational Sciences (NCATS)
KB-V1 cytotox: KB-V1 MDR subline cytotoxicity | KB-V1 MDR cells viability, CellTiter-Glo, 72 h | Potency, µM (series often up to 46.1 µM), hits mostly cytotoxic | hit rate 3.4% among 400,000 | AID 1347076; also: potency is read from the fitted curve at half-maximal effect; % is scaled to controls: 0 for no effect and ±100 for the full control effect; nearly all actives have a fitted effect of over 60% in size
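qHTS viability screen in drug-selected KB-V1 MDR cells: 72 h compound treatment at 37 degrees C, ATP luminescence end point.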
SW480 rereplic: DNA re-replication induction in SW480 cells; Potency, µM (doses to about 46.1 µM), without a hit: top-dose re-replication activation, actives largely listed as activators; AID 624297; hit rate 1.8% among 340,000; SW480 DNA re-replication, Hoechst DNA content imaging, 48 h; also: potency is read from the fitted curve at half-maximal effect; % of control where 0% means no effect; nearly all actives have a fitted effect of over 55% in size
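Quantitative HTS format with DMSO vehicle controls; 48 hr drug incubation at 37 C, then 40 min Hoechst staining and scanning imager measurement at 405 nm excitation.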
MCF10A rerep: DNA re-replication induction in MCF 10a cells; MCF 10A DNA re-replication, Hoechst nuclear intensity, 48 h; Potency, µM (highest dose often 46.1 µM), for the others: at the highest dose activity, positive = re-replication, hits mostly activators; hit rate 2.9% among 350,000; also: potency is read from the fitted curve at half-maximal effect; % of control where 0% means no effect; nearly all actives have a fitted effect of over 50% in size
KB-3-1 tox: kills parental KB-3-1 adenocarcinoma cells; hit rate 1.4% among 400,000; KB-3-1 viability, CellTiter-Glo ATP luminescence, 72 h; Potency, µM (titrated, usually from 46.1 µM), most hits filed as cytotoxic; also: potency is read from the fitted curve at half-maximal effect; % is scaled to controls: 0 for no effect and ±100 for the full control effect; nearly all actives have a fitted effect of over 60% in size
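Here the drug-naive KB-3-1 line serves as comparator for MDR sub-line selectivity; cells received compound titrations, 72 h at 37 °C, then CellTiter-Glo readout.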
D3 ag: D3 dopamine receptor (human) agonism. P35462. D3R DiscoveRx beta-arrestin cells, luminescence, 90 min. max activation, %. hit rate 0.58% among 410,000; in the data active = max activation above about 30%; also: 0% is about no effect
Target sequence (P35462 whole entry, looked up): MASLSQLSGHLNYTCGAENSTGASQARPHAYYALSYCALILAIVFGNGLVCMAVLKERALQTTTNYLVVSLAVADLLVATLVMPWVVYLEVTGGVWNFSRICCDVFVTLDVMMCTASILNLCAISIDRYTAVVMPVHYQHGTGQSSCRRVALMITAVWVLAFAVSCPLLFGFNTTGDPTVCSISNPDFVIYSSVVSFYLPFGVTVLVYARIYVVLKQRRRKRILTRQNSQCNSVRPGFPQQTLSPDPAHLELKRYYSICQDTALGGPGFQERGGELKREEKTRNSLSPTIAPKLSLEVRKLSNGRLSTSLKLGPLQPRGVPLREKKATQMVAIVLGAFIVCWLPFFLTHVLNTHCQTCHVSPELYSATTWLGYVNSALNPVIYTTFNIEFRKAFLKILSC
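Agonist-mode cell screen: cells plated at 1500/well and incubated overnight at 37 °C, then exposed to library compounds for 90 min at 37 °C. Detection reagent was added for 30–60 min at room temperature, and luminescence was read.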
D3 antag: D3 dopamine receptor (human) antagonism; P35462; D3R cells, DiscoveRx beta-arrestin luminescence, antagonist mode; stronger effect = lower value; max response, negative = inhibition, %; hit rate 2.5% among 360,000; in the data active = max response below about -50%; inconclusive = no clear call, values can overlap the other calls; also: % is scaled to controls: 0 for no effect and ±100 for the full control effect
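Cells expressing the human receptor were seeded at 1500 cells/well, incubated overnight at 37 degrees C in 5% CO2, then exposed to library compounds with dopamine controls for 90 minutes at 37 degrees C before luminescent detection.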
The depositor's hits bear a star; i = inactive; ? = inconclusive; / = no result shown; ! = not confirmed by another sample. This is a sample that favours compounds with a hit; in the whole collection about 8.9% have one here. Unless noted, calls follow the shape of the dose curve; as a rule, active = well fitted curve in the direction sought with a large enough effect; inconclusive = small, poorly fitted or top-dose-only effect, or another doubt; inactive = no such curve, though single readings can be large; an effect the other way counts as inactive or inconclusive.

SMILES	KB-V1 cytotox	SW480 rereplic	MCF10A rerep	KB-3-1 tox	D3 ag	D3 antag
Cc1ccc2nc(-c3ccccc3)cc(C(=O)N3CCN(c4ccccc4O)CC3)c2c1	?	-3.0%	24.5%	i	31.4*	37.3
O=C1CS(=O)(=O)C2(C(=O)N(Cc3cccc(F)c3)c3ccccc32)N1c1ccccc1 (centres undefined)	i	/	/	i	4.2	/
CC(C)(C)C1CCc2c(sc(NC(=O)c3ccncc3)c2C(N)=O)C1 (centres undefined)	11.6µM*	-2.1%	13.1%	i	29.0	36.9
CSc1ccc(CN(C)CC(=O)N(C)CC(=O)Nc2ccccc2Br)cc1	i	9.6%	1.4%	i	-11.5	-27.2
CCc1cccc(NC(=O)CC2Oc3ccc(C)cc3NC2=O)c1 (centres undefined)	/	/	/	/	-16.0	/
Cc1cccc2nc(CSc3nc4ccc([N+](=O)[O-])cc4[nH]3)c(Br)n12	11.6µM*	17.1%	0.8%	?	-23.9	?
CC1(C)COC(/C=C/c2cccc([N+](=O)[O-])c2)=N1	i	?	14.1µM*	?	-2.7	-21.7
Cc1cccc(N2CCN(C(=S)Nc3ccc4nc(N5CCOCC5)cc(C)c4c3)CC2C)c1 (centres undefined)	i	?	11.6µM*	i	-4.2	-19.5
O=C1c2ccccc2C(=O)N1CCCCSc1nnc(-c2ccc(OC(F)F)cc2)o1	3.26µM*	12.7%	16.0%	i	2.2	34.7
CC(C)CNC(=O)c1ccccc1NC(=O)c1ccc(CSc2ccccc2)cc1	13µM*	17.7%	?	i	3.6	27.0
NS(=O)(=O)c1ccc(CCNC(=O)C2CCN(S(=O)(=O)c3cnc[nH]3)CC2)cc1	i	?	20.6µM*	i	-4.5	-19.5
O=C(CN1c2ccccc2Sc2ccccc21)NNC(=O)Nc1ccc(Cl)cc1	i	?	?	i	3.6	8.1
CCC1=Nc2cc(C(=O)NCc3ccco3)ccc2Sc2ccc(C)cc21	0.164µM*	1.03µM*	1.46µM*	?	-2.4	-10.5
Cc1ccc(NC(=O)N2CCc3cc(S(=O)(=O)N4CCC(C)CC4)ccc32)cc1C	/	/	/	/	-9.3	/
CC1(C)C2CCC1(CS(=O)(=O)Nc1ccc(S(=O)(=O)N3CCCCC3)cc1)C(=O)C2 (centres undefined)	25.9µM*	?	2.0%	i	3.8	3.9
Cc1cnc(NC(=O)c2ccc3c(c2)OCCO3)s1	?	4.11µM*	2.91µM*	5.8µM*	-19.1	-12.3
COc1ccc(C2c3c(-c4ccccc4O)n[nH]c3C(=O)N2CCc2ccccc2)cc1 (centres undefined)	/	/	/	/	-2.2	/
CO[C@H](C(=O)[C@@H](O)[C@@H](C)O)C1Cc2cc3cc(O[C@H]4C[C@@H](O[C@H]5C[C@@H](O)[C@H](O)[C@@H](C)O5)[C@@H](O)[C@@H](C)O4)c(C)c(O)c3c(O)c2C(=O)[C@H]1O[C@H]1C[C@@H](O[C@H]2C[C@@H](O[C@H]3C[C@](C)(O)[C@H](O)[C@@H](C)O3)[C@H](O)[C@@H](C)O2)[C@H](O)[C@@H](C)O1 (some centres undefined)	/	?	-7.0%	/	2.1	/
O=C(c1ccc(Cl)c(S(=O)(=O)Nc2ccc(F)cc2)c1)N1CCN(c2ccccn2)CC1	?	17.4%	?	?	37.9*	33.3
Cn1c(CNC2CCCCC2)c(C#N)c2ccccc21	?	-3.1%	14.7%	i	-6.1	-76.7*
Cc1cc(Cl)ccc1OCCSc1nnc(-c2cccs2)o1	i	/	/	i	-1.1	/
CCOc1cc(C(=O)NCCc2csc3nc(-c4ccccc4F)nn23)cc(OCC)c1OCC	i	/	/	i	-25.3	/
Cn1c(SCC(=O)N(C2CCCCC2)C2CCCCC2)nnc1-c1cccs1	i	?	13µM*	?	3.3	7.2
CCc1cc(Cn2nc(-c3ccccc3)cc2C(=O)NCc2cccc(C(F)(F)F)c2)on1	i	5.4%	?	i	-13.9	?
O=C(Nc1ccc2oc(-c3cccc(F)c3)nc2c1)c1ccc2ccccc2c1	i	/	/	i	2.2	/
SMILES	KB-V1 cytotox	SW480 rereplic	MCF10A rerep	KB-3-1 tox	D3 ag	D3 antag
Cc1csc2nc3cc(C(N)=O)ccc3c(=O)n12	?	-43.3%	-5.4%	i	-5.5	4.2
CCN(CC)c1ccc(/C=c2\sc3nc4ccccc4n3c2=O)c(O)c1	i	14.6µM*	2.59µM*	?	6.4	67.6
CCn1ccc2cc(S(=O)(=O)N3CCC(C(=O)NCCOC)CC3)ccc21	?	/	/	i	-0.4	/
COc1ccc(CCN2CCC(CNC(=O)c3cnn(-c4cccc(Cl)c4)c3C3CCN(C(=O)OC(C)(C)C)CC3)CC2)cc1	/	/	/	/	-35.5	/
COc1ccccc1OCCCc1c(C)n[nH]c1C	16.4µM*	-10.5%	-6.9%	i	10.7	7.1
CC(=NCc1ccco1)c1c(C)[nH]n(-c2nc3ccccc3s2)c1=O	?	-2.7%	29.7%	?	-1.9	16.1
O=C(NC(NC(=S)Nc1ccc(Cl)cc1Cl)C(Cl)(Cl)Cl)c1cccc([N+](=O)[O-])c1 (centres undefined)	?	20.6µM*	11.6µM*	?	-1.7	-57.7*
O=C(NCC1CCN(Cc2cccc(Cl)c2)CC1)Nc1ccc(F)c(Cl)c1	i	/	/	?	-3.9	/
O=C(CN1C(=O)c2cccc3cccc1c23)N1CCN(c2ccc(F)cc2)CC1	i	?	11.2µM*	i	1.6	-11.0
Cc1ccc2sc(N(CCCN(C)C)C(=O)CCS(=O)(=O)c3ccccc3)nc2c1C	i	?	?	16.4µM*	-16.6	?
CCOC(=O)/C(=C/C=C1\Sc2ccccc2N1CC)C(C)=O	i	10.7%	16.7%	i	-6.7	1.5
Cc1ccc(Cn2c(SCC(=O)C(C)(C)C)nc3ccsc3c2=O)cc1	/	/	/	/	-1.8	/
ClCC1NCC(c2ccccc2Cl)c2c1[nH]c1ccccc21 (centres undefined)	i	-8.8%	3.66µM*	?	-13.5	-9.9
C=CCc1cc(OC)ccc1OCC(O)CN1CCN(c2ccc(OC)cc2)CC1 (centres undefined)	18.4µM*!	8.3%	?	i	17.8	?
Nc1ccc(C(Cc2ccnc3ccccc23)Cc2ccnc3ccccc23)cc1	i	/	/	?	/	/
Cc1cccc(N(C)C(=O)CSc2nc3ncccc3o2)c1	i	/	/	i	-2.0	/
O=c1c2ccccc2nc(SCc2ccccc2)n1Cc1ccco1	i	-14.4%	14.7%	i	-6.7	-14.3
COc1ccccc1/C=C/C(=O)Nc1ccc2c(c1)OCCO2	20.6µM*	16.4µM*	13µM*	5.17µM*	-8.9	11.4
O=C(Nc1ccc2sccc2c1)Nc1nnc(-c2ccncc2)s1	i	/	/	i	/	/
Cc1ccccc1C(=O)OCC(=O)Nc1cccc(S(=O)(=O)N2CCCCC2)c1	i	/	/	i	3.1	20.6
